In PubChem BioAssay (EPA / NIEHS) one finds AC50 and outcome data, which are given here for 14 compounds.

Assay [1] concerns TTR (gene 7276). Briefly: CCTE_GLTED_hTTR_0.125uM: CCTE's human Transthyretin (hTTR) Inhibition Assay, with 0.125uM TTR, Great Lakes Toxicology and Ecology Division (GLTED) Lab (AID 2284431).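 Also: hits lower the fluorescence signal relative to DMSO baseline.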 Put shortly: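 Probe-displacement format: chemicals competing for the T4 site release ANSA from 0.125uM TTR during a 2 h incubation, measured by fluorescence at 380 excitation and 475 emission.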

Assay [2] deals with SRY-box transcription factor 2 (SOX2) Protein Expression, Deisenroth Lab, SOX2 (gene 6657). Briefly: CCTE_Deisenroth_DEVTOX-GLR_Pluri_SOX2: CCTE's DevTox GLR-Pluri Assay Evaluation of SRY-box transcription factor 2 (SOX2) Protein Expression, Deisenroth Lab (AID 2284428). The essentials: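 SOX2 expression frequency is scored in a human pluripotent reporter line, RUES2-GLR, exposed to chemicals twice over 48 h. Imaging-based SOX2+ cell percentage is normalized as change versus 0.2% DMSO.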

Assay [3] deals with Brachyury (BRA) Protein Expression, Deisenroth Lab, TBXT (gene 6862). Briefly: CCTE_Deisenroth_DEVTOX-GLR_Pluri_BRA: CCTE's DevTox GLR-Pluri Assay Evaluation of Brachyury (BRA) Protein Expression, Deisenroth Lab (AID 2284429; active = hit-call score of the fitted dose curve at least 0.9, where 1 is the maximum). The essentials: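 An inducible fluorescent BRA reporter in RUES2-GLR cells tracks mesoderm differentiation. Compounds (10 concentrations, 1 nM - 200 uM) are dosed twice within a 48-h differentiation. The endpoint subtracts the 0.2% DMSO control from percent BRA+ cells.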

Assay [4] in a line: CCTE_Deisenroth_DEVTOX-GLR_Pluri_CellCount: Viability Assessment in CCTE's DevTox GLR-Pluri Assay Evaluation of Total Cell Counts, Deisenroth Lab (AID 2284430). The essentials:
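RUES2-GLR human pluripotent cells, seeded 24 h, then differentiated 48 h with two chemical exposures 24 h apart; 10-point series 1 nM - 200 uM. Fixed, nuclear-stained, imaged (5 fields/well); nuclei count as % change vs 0.2% DMSO.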

Inconclusive results are not listed. The source made the active and inactive calls. The calls were made as follows, unless noted: active = hit-call score of the fitted dose curve at least 0.9, where 1 is the maximum; inactive = score below 0.9.

Regarding `CN(C)c1ccc(C(=C2C=CC(=[N+](C)C)C=C2)c2ccc(N(C)C)cc2)cc1`, the AC50 in assay [1] was 21.6 µM (active).

With `CCCCCc1ccc(N)cc1`, the AC50 in assay [1] is 26.3 µM (active).

On to `CO[C@H]1/C=C/O[C@@]2(C)Oc3c(C)c(O)c4c(O)c(c(/C=N/N5CCN(C)CC5)c(O)c4c3C2=O)NC(=O)/C(C)=C\C=C\[C@H](C)[C@H](O)[C@@H](C)[C@@H](O)[C@@H](C)[C@H](OC(C)=O)[C@@H]1C`, for which the outcome in assay [2] was inactive. Moreover, the AC50 was 59.9 µM (active) in assay [3] and 19.8 µM (active) in assay [4].

With `CCCCCCCCOc1ccc(C(=O)c2ccccc2)c(O)c1`, the concentration at half-maximal activity (AC50) in assay [1] was 25 µM (active).

Consider `COCC(C)OCC(C)OCC(C)O` (centres undefined), for which the call in assay [1] was inactive.

In the case of `Cc1oc2c(NC(=O)c3c(Cl)cccc3Cl)cccc2c1C(C)(C)O`, the AC50 in assay [1] was 1.47 µM (active).

Regarding `OCCO`, the compound was called inactive in assay [2], in assay [3] and in assay [4].

As for `O=C(O)Cc1cc(I)c(Oc2ccc(O)c(I)c2)c(I)c1`, in assay [1], the concentration at half-maximal activity (AC50) is 0.0224 µM (active).

Turning to `CCCOC(=O)c1cc(O)c(O)c(O)c1`, the concentration at half-maximal activity (AC50) in assay [1] was 0.26 µM (active).

For `CCCCCCCCCC(=O)O`, the half-maximal activity concentration (AC50) in assay [1] is 7.04 µM (active).

As to `CCCCCCCCOC(=O)c1cc(O)c(O)c(O)c1`, the AC50 in assay [1] was 0.512 µM (active).

With `CC(C)(c1cc(Br)c(O)c(Br)c1)c1cc(Br)c(O)c(Br)c1`, in assay [1], the AC50 is 0.0228 µM (active).

In the case of `CC/C(=C(/CC)c1ccc(O)cc1)c1ccc(O)cc1`, the AC50 in assay [2] was 7.85 µM (active); in assay [3], 1.9 µM (active); in assay [4], 1.45 µM (active); in assay [1], 0.021 µM (active).

In the case of `CCCCOC(=O)c1ccc(O)cc1`, the concentration at half-maximal activity (AC50) was 21.6 µM (active) in assay [2], 89.2 µM (active) in assay [3], 19.8 µM (active) in assay [4] and 2.26 µM (active) in assay [1].

As a reminder, the AC50 is the concentration at which the activity in the assay is half-maximal.
